Sampled rows, rich in hits. Any-hit rate of the full collection: about 3.4%.
Bim-Mcl-1 – inhibitors of Bim peptide binding to Mcl-1, primary screen, biochemical, bead-based flow cytometry, multiplex; Induced myeloid leukemia cell differentiation protein Mcl-1 (Homo sapiens), Q07820; Bim peptide-Mcl-1 binding; inhibition, % at 10 µM; 0.1% of 190,000 active; in the data active = inhibition above about 40%
Target sequence (Q07820 whole entry, looked up): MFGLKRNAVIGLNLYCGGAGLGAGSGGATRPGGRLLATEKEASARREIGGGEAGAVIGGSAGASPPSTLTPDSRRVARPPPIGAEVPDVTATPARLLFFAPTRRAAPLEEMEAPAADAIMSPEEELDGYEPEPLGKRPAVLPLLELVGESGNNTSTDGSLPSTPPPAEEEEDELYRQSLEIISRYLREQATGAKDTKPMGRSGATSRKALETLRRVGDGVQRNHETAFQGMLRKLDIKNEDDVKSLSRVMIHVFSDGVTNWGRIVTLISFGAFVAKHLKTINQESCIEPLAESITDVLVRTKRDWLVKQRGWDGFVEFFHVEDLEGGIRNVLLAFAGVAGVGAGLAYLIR
p47phox inh – p47phox/p22phox peptide binding inhibitors, primary screen, biochemical, uHTS, NADPH oxidase regulatory subunit | AID 1274, 2008 | 0.53% of 220,000 active | inhibition, % at 24.7 µM | fluorescence polarization, 2 h | Neutrophil cytosol factor 1 (Homo sapiens), P14598;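 active = inhibition above about 30%, limit read from the data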
Mcl1-Noxa inh – Mcl-1/Noxa binding inhibitors, primary screen, biochemical, TR-FRET, 1536-well | TR-FRET Mcl-1/Noxa peptide binding, 2 h | inhibition, % at 21.7 µM | Induced myeloid leukemia cell differentiation protein Mcl-1 (Homo sapiens), Q07820 | 1.5% of 220,000 active;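 active = compounds that cut the protein-peptide binding signal by more than 50% relative to plate controls in a single-dose test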;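 note: His-tagged Mcl-1 with rhodamine Noxa BH3 peptide and terbium anti-His antibody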
Calpain2 inh – inhibitors of pig calpain II, primary screen, biochemical, fluorogenic peptide substrate, 1536-well. purified calpain II, 30 min. inhibition, % at 16 µM. 0.37% of 220,000 active. AID 1236, 2008;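 active = inhibition above about 50%, limit read from the data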
Mcl1 Bid PPI – Mcl-1/Bid binding inhibitors, primary screen, biochemical, TR-FRET, 1536-well. Induced myeloid leukemia cell differentiation protein Mcl-1 (Homo sapiens), Q07820. TR-FRET Mcl-1/Bid-Dy647 peptide binding. inhibition, % at 21.7 µM. 0.97% of 220,000 active. AID 1021, 2008;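 active = compounds that cut the binding signal by more than half at the single screening dose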;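 note: His-tagged Mcl-1 with europium anti-His antibody binding Bid BH3 peptide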
14-3-3 Bad inh – inhibitors of 14-3-3 zeta/Bad binding, primary screen, biochemical, TR-FRET, bovine 14-3-3 zeta; 14-3-3 protein zeta/delta (Bos taurus), P63103; TR-FRET 14-3-3zeta/Dy647-pBad peptide displacement, 1 h; 0.71% of 220,000 active; inhibition, % at 21.7 µM;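 active = inhibition above about 70%, limit read from the data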
Target sequence (P63103 whole entry, looked up): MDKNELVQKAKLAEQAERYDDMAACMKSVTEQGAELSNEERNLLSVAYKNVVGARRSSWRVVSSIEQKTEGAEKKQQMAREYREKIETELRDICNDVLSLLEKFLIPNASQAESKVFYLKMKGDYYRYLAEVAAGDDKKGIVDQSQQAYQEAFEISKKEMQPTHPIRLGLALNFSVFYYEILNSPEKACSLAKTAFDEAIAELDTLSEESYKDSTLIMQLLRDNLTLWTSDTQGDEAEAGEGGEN
Large screens that a line does not name were inactive; [ ] = remark or other dose.

Cn1c(N)c(C(=O)CSc2nc3ccccc3c(=O)n2Cc2ccccc2)c(=O)n(C)c1=O	Mcl1 Bid PPI 51.8 (no result: Bim-Mcl-1)
O=C(NCc1ccccc1)c1ccc(CS(=O)(=O)Cc2ccccc2F)o1	none
Cc1ccc([N+](=O)[O-])cc1NC(=O)CN1CCC(C)CC1	p47phox inh 71.7
O=C(Nc1nc(-c2ccccn2)cs1)C1CC(=O)N(c2ccc3c(c2)OCCO3)C1 (stereo unspecified)	Mcl1-Noxa inh 71
O=C(Cn1c2c(c(-c3ccccc3)cc1=O)CCCC2)N1CCCCCC1	none
COC(=O)CSc1nc(C)c(C)c(C)c1C(N)=O	Mcl1 Bid PPI 70
COCCCn1cnnc1SCc1nc2sc(C(C)=O)c(C)c2c(=O)[nH]1	none (no result: Bim-Mcl-1)
CC(C)(C)c1nc(SCC(=O)c2ccccc2)c2ccccc2n1	Calpain2 inh 51.9
Cc1ccc(-n2cc(-c3ccccc3)c3c(NN4CCOCC4)ncnc32)cc1	p47phox inh 94
Cc1ccc(NC(=O)COC(=O)c2ccc3c(c2)NC(=O)C2CCCN32)cc1 (stereo unspecified)	none
N#Cc1ccc(CSc2nnc(NC(=O)c3ccc4ncsc4c3)s2)cc1	14-3-3 Bad inh 86
CC(=O)C(Cc1ccccc1)NC(=O)CN1CCN(Cc2ccccc2)CC1 (stereo unspecified)	none
O=C(O)c1ccc(CS(=O)(=O)Cc2ccccc2F)o1	Mcl1 Bid PPI 92
Cc1ccc(OCC(=O)N2CCc3ccccc3C2)c([N+](=O)[O-])n1	none
Cc1[nH]n(-c2ccc(Cl)c(Cl)c2)c(=O)c1CCO	none
O=C(COC(=O)CCCc1c[nH]c2ccccc12)Nc1ccc2c(c1)OCO2	Mcl1-Noxa inh 55.6
CC1=NN(C(N)=S)C(=O)C1N=Nc1ccc(O)cc1 (stereo unspecified)	Mcl1-Noxa inh 78.3
Cc1ccc(Nc2nnc(SC3CCOC3=O)s2)c(C)c1 (stereo unspecified)	14-3-3 Bad inh 80
CC1=C(C#N)C(=O)NC(=O)/C1=C\c1ccc(-c2cc(C)c(C)cc2[N+](=O)[O-])o1	Mcl1-Noxa inh 100, Mcl1 Bid PPI 92
O=C(NN1CCOCC1)c1ccc(S(=O)(=O)N2CCCCC2)cc1	none
N#Cc1c(Nc2ccc(F)cc2)sc(C(=O)c2ccccc2)c1N	none
CCOC(=O)c1ccc(N/C=C/C(=O)c2ccc(OC)c(OC)c2)cc1	none
CCN1C(=O)/C(=C2/Sc3ccc(OC)cc3N2C)SC1=Nc1cccc(O)c1	Mcl1-Noxa inh 70, Mcl1 Bid PPI 65
O=[N+]([O-])c1cc(/C=N\Nc2nccs2)ccc1O	Mcl1-Noxa inh 101, Mcl1 Bid PPI 61, 14-3-3 Bad inh 75[fluorescence artefact?]
CCOC(=O)C1CCN(C(=O)N(CC)CC)CC1	none
O=C1/C(=C/c2ccc(O)c(O)c2)SC(=S)N1Nc1ccccc1	Mcl1-Noxa inh 60
COc1ccccc1NC(=O)CSc1ccc2nnc(-c3ccncc3)n2n1	none
O=C(Nc1ccc([N+](=O)[O-])cc1)Nc1ccc2[nH]c(=O)[nH]c2c1	none
Cc1onc(-c2ccccc2)c1C(=O)Nc1ccon1	p47phox inh 36.5
COC(=O)Nc1ccc(=O)n(Cc2c(Cl)cccc2Cl)c1	none
CNCCCOc1ccc(C)cc1Br	Mcl1 Bid PPI 61
COc1cc(-c2noc(-c3cccs3)n2)cc(OC)c1OC	none
C/C=C\C=C/C(=O)Nc1cccc(C2=NOC3(C2)C[C@@H](C(N)=O)N(C(=O)c2ccc(Cl)cc2)C3)c1 (stereo partly specified)	none (no result: Bim-Mcl-1)
COc1cc(/C=C2/C(=O)NN(c3ccc(Cl)cc3)C2=O)ccc1OC(=O)c1ccco1	Mcl1-Noxa inh 62.1
Cc1nc2c(C)cccc2c2c1CCS2	none (no result: Bim-Mcl-1)
O=C(CN1CCOCC1)N/N=C/c1ccc(C(=O)O)cc1	none
CC(=O)Nc1ccc(S(=O)(=O)NCCc2ccc(S(N)(=O)=O)cc2)cc1	none
Cc1cccc(N2CCN(C(=O)Cc3ccc(-n4c(=O)[nH]c5ccsc5c4=O)cc3)CC2C)c1 (stereo unspecified)	Mcl1 Bid PPI 93
Cc1cc(=O)oc2cc(OC(C)C(=O)N3CCOCC3)ccc12 (stereo unspecified)	none
COc1ccc(NC(=O)CN2CCN(c3ccccc3F)CC2)cc1	none
Cc1ccc(S(=O)(=O)Nc2ccc(N=Nc3ccc(O)cc3)cc2)cc1	Mcl1-Noxa inh 52.6
O=C(Nc1cc(C(F)(F)F)ccc1N1CCOCC1)c1cccc(F)c1	none
CC(NCc1ccc2c(c1)OCO2)C(=O)NC1CCCc2ccccc21 (stereo unspecified)	Mcl1 Bid PPI 69
COc1cc(C)c(NC(=O)C(=S)NCCc2ccccc2)cc1C	none
Cc1cccc(NC(=O)CC2NCCNC2=O)c1 (stereo unspecified)	none
Cc1nc2ccccc2c2oc(C(=O)NCc3ccc4c(c3)OCO4)cc12	p47phox inh 121
CC(C)CN(C(=O)CN1CCN(c2ccc([N+](=O)[O-])cc2)CC1)c1c(N)n(CC(C)C)c(=O)[nH]c1=O	none
Fc1cccc(Cl)c1CNc1ccc(N2CCCC2)cc1	Mcl1-Noxa inh 72
Cc1ccc([N+](=O)[O-])cc1NC(=O)Cc1cccs1	Mcl1-Noxa inh 55.6
O=C1ON=C(c2cccc([N+](=O)[O-])c2)/C1=C/c1ccc(O)cc1	Mcl1-Noxa inh 66.1
CC(=O)Nc1ccc(-c2nnc(SCC(=O)Nc3ccc4c(c3)oc3ccccc34)n2C)cc1	none
CN(C)S(=O)(=O)c1cccc(C(=O)OCC(=O)c2ccc3c(c2)NC(=O)CO3)c1	Bim-Mcl-1 89
CCOC(=O)C1=C(CNCCc2ccc(Cl)cc2)NC(=O)NC1c1ccc2c(c1)OCO2 (stereo unspecified)	Calpain2 inh 53
Cc1oc(-c2ccc3ccccc3c2)nc1CN(C)C(C)c1ccncn1 (stereo unspecified)	none
CC(=O)N1NC(=Nc2ccccc2)SC1(C)C	none
COc1ccc(C2=CC(c3ccc(OC)c(OC)c3)NC(=S)N2)cc1 (stereo unspecified)	none
COc1cc(/C=C2\SC(=S)N(C(Cc3ccccc3)C(=O)O)C2=O)ccc1O (stereo unspecified)	Mcl1 Bid PPI 56 (no result: Bim-Mcl-1)
O=C(c1ccccc1)c1ccc2nc(-c3ccco3)c(-c3ccco3)nc2c1	Mcl1-Noxa inh 99
Cc1[nH]c(=O)[nH]c(=O)c1S(=O)(=O)NCCc1ccc(S(N)(=O)=O)cc1	Mcl1-Noxa inh 58

Screening data (PubChem BioAssay)
